High-throughput results as filed in PubChem BioAssay.
Lmaj promast = Leishmania major promastigote growth inhibition | hit rate 9% among 200,000 | Leishmania major promastigotes, resazurin fluorescence viability | inhibition, % at 10 µM | AID 1063; in the data active = inhibition above about 50%;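 also: promastigotes grown with compound for 44 hours at 28 °C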
WT yeast gro inh = growth inhibition of WT yeast, mitochondrial fusion screen. mitochondrial fusion phenotypic screen, WT strain. inhibition, % at 10 µM. hit rate 2.1% among 190,000. AID 1362; in the data active = inhibition above about 58%; tested in S. cerevisiae
RAM inhibit = inhibitors of the yeast RAM network | S. cerevisiae dse1pr::URA3 reporter, 5-FOA growth OD615, 2 d; analog-sensitive cbk1-as2 kinase mutant strain | inhibition, % at 50 µM | AID 868 | hit rate 1.8% among 190,000;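 active = inhibition above a set limit, 3 SD over mean compound inhibition, cut at about 8.4% in these data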;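 also: 0% = DMSO-only wells with no growth and 100% = 10 µM 1-NA-PP1 full growth; inhibition rescues growth on 5-FOA so higher OD means more RAM inhibition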
CHOP inhibitor = CHOP inhibition in unfolded protein response; hit rate 3.8% among 220,000; AID 2732; inhibition, % at 10 µM; CHO-K1 CHOP-promoter luciferase, tunicamycin-induced, 15-18 h;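 active = compounds that reduced the stress-induced luciferase reporter signal by more than about 70% of percent inhibition, limit read from the data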;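 also: 0% = tunicamycin plus vehicle and 100% = wells without tunicamycin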
* = called active by the depositor. Shown are actives, neighbours in structure and some others; about 13% of the full set was active somewhere.

What do the screens show for `CCOc1ccc(N(CC(=O)N/N=C/c2cccnc2)S(C)(=O)=O)cc1`?
Lmaj promast: 6.4; WT yeast gro inh: 2.6; RAM inhibit: 3.0; CHOP inhibitor: 2.4

What do the screens show for `Oc1ccc(CNc2ccccc2)c2cccnc12`?
Lmaj promast: 65.7*; WT yeast gro inh: 35.2; RAM inhibit: 1.2; CHOP inhibitor: -98.8

Results for C=CCc1cccc([C@@H]2[C@@H](C)CC[C@H]3C(=O)N4[C@@H](c5cc(OC)c(OC)c(OC)c5)c5[nH]c6ccccc6c5C[C@H]4C(=O)N23)c1 ?
Lmaj promast: 18.8; WT yeast gro inh: 0.3; RAM inhibit: 3.7; CHOP inhibitor: 40.3

How did O=C(Nc1ccccc1Sc1ccccc1)c1ccc(F)cc1 do in these assays?
Lmaj promast: 1.7; WT yeast gro inh: 77.8*; RAM inhibit: 1.1; CHOP inhibitor: 6.6

What do the screens show for `O=C(CNCC1CCCCC1)Nc1ccccc1N1CCCCC1`?
Lmaj promast: 7.2; WT yeast gro inh: -15.2; RAM inhibit: 0.1; CHOP inhibitor: 78.7*

Results for CCC1=Nc2cc(C(=O)NCc3ccco3)ccc2Sc2ccc(Cl)cc21 ?
Lmaj promast: 68.3*; WT yeast gro inh: 24.2; RAM inhibit: 2.9; CHOP inhibitor: 8.8

Results for O=C(CCCN1C(=O)/C(=C/c2cccs2)SC1=S)NNC(=O)c1ccccc1O ?
Lmaj promast: -5.2; WT yeast gro inh: -19.9; RAM inhibit: 6.3; CHOP inhibitor: 61.7

Results for COc1ccc(OCc2nc(C#N)c(N3CCN(c4ccc(OC)cc4)CC3)o2)cc1 ?
Lmaj promast: 10.3; WT yeast gro inh: 6.2; RAM inhibit: 8.4*; CHOP inhibitor: 51.7

How did Cc1nn(Cc2ccccc2)c(Cl)c1C(=O)OC(C)C#N (centres undefined) do in these assays?
Lmaj promast: 2.0; WT yeast gro inh: 0.0; RAM inhibit: 2.2; CHOP inhibitor: 16.6

Results for CCN(CC)S(=O)(=O)c1cccc(C(=O)Nc2sc3c(c2C(N)=O)CCCC3)c1 ?
Lmaj promast: 1.7; WT yeast gro inh: 72.5*; RAM inhibit: 3.2; CHOP inhibitor: -39.7

How did CSc1nc(N)c2ncn([C@@H]3O[C@H](COP(=O)(O)OP(=O)(O)OP(=O)(O)O)[C@H](O)C3O)c2n1 (some centres undefined) do in these assays?
CHOP inhibitor: 11.3

How did CCOc1cc(/C=C2\SC(=O)N(c3ccc(O)cc3)C2=O)ccc1O do in these assays?
CHOP inhibitor: 22.4

Results for CCO[C@H]1OC(C(=O)N2CCN(Cc3ccc4c(c3)OCO4)CC2)=C[C@@H](C2CC2)[C@@H]1CCCO ?
Lmaj promast: 77.3*; WT yeast gro inh: 8.4; RAM inhibit: -1.1; CHOP inhibitor: 8.5

Results for NC(N)=Nc1nc(-c2ccccc2)c2ccccc2n1 ?
Lmaj promast: 98.2*; WT yeast gro inh: -8.0; RAM inhibit: -0.2; CHOP inhibitor: 10.8

Results for O=C1NC(c2ccccc2)=C(c2nc3ccccc3s2)C(c2ccc(F)cc2)N1 (centres undefined) ?
Lmaj promast: 51.0*; WT yeast gro inh: 38.7; RAM inhibit: 6.5; CHOP inhibitor: 37.2

How did COC(=O)Nc1ccc(Cc2ccncc2)cc1 do in these assays?
Lmaj promast: -3.7; WT yeast gro inh: 5.5; RAM inhibit: 0.2; CHOP inhibitor: 5.3

What do the screens show for `COc1cc(OC)cc(-c2n[nH]c(=S)n2-c2ccc3c(c2)OCCO3)c1`?
Lmaj promast: 70.6*; WT yeast gro inh: 2.2; RAM inhibit: 2.5; CHOP inhibitor: -18.6

What do the screens show for `COc1ccc(C(=O)Oc2c(CN3CCOCC3)cc(Cl)c3cccnc23)cc1OC`?
Lmaj promast: 96.6*; WT yeast gro inh: 22.7

How did COc1ccc(Cn2c(O)c(C=Nc3ccccc3)c3ccccc3c2=O)cc1 do in these assays?
Lmaj promast: 31.1; WT yeast gro inh: 6.9; RAM inhibit: 6.2; CHOP inhibitor: 40.4

Results for COc1ccc(C(C(=O)NC(C)(C)C)N(Cc2ccc(C)cc2)C(=O)CCC(=O)Nc2cc(C)on2)cc1 (centres undefined) ?
Lmaj promast: 94.4*; WT yeast gro inh: -1.0; RAM inhibit: 0.7; CHOP inhibitor: 19.1

Results for COC(=O)c1ccc(CO/N=C(\NC(C)=O)c2nonc2NC(C)=O)cc1 ?
Lmaj promast: -4.1; WT yeast gro inh: 1.7; RAM inhibit: 2.3; CHOP inhibitor: 15.8

How did Cc1cc(Br)ccc1OCCCCN1CCCCC1 do in these assays?
Lmaj promast: 99.5*; WT yeast gro inh: 31.8; RAM inhibit: 1.0; CHOP inhibitor: -4.2

How did CC(Nc1cccc(F)c1)C(=O)Nc1ccc(S(N)(=O)=O)cc1 (centres undefined) do in these assays?
Lmaj promast: 10.4; WT yeast gro inh: 4.6; RAM inhibit: -0.1; CHOP inhibitor: -5.1

Results for CCCCN(CC)CCCNC(=O)Cn1nc(Cc2cccnc2)c2ccccc2c1=O ?
Lmaj promast: -3.7; WT yeast gro inh: -1.5; RAM inhibit: 1.4; CHOP inhibitor: 10.7

Results for COc1cc(OC)c(OC)cc1/C=N/NC(=O)c1ccc(=O)n(C)c1 ?
Lmaj promast: -3.2; WT yeast gro inh: 3.4; RAM inhibit: 1.0; CHOP inhibitor: -10.2

Results for COc1cc(/C=N/NC(=O)c2cccnc2)ccc1OS(=O)(=O)c1ccc(C)cc1 ?
Lmaj promast: -4.2; WT yeast gro inh: -10.0; RAM inhibit: 7.1; CHOP inhibitor: -6.0

Results for c1ccc2c(C3=NNC(=NC4CCCCC4)SC3)c[nH]c2c1 ?
Lmaj promast: 93.0*; WT yeast gro inh: 23.3; RAM inhibit: -0.8; CHOP inhibitor: 14.2

How did O=C(CCCOc1ccc(Cl)cc1Cl)N/N=C/c1ccco1 do in these assays?
Lmaj promast: 18.6; WT yeast gro inh: 7.9; RAM inhibit: 3.6; CHOP inhibitor: 22.7

What do the screens show for `COC(=O)c1ccc(N2CCN(S(=O)(=O)c3ccc(Br)cc3)CC2)c([N+](=O)[O-])c1`?
Lmaj promast: 6.9; WT yeast gro inh: -9.8; RAM inhibit: 5.0; CHOP inhibitor: 54.4

How did CC1CCCCC1NCC#CCOc1ccc(Cl)cc1 (centres undefined) do in these assays?
Lmaj promast: 83.0*; WT yeast gro inh: 20.3; RAM inhibit: 4.0; CHOP inhibitor: -22.5

What do the screens show for `Cc1cccc(C2CC(c3ccc(F)cc3)Nc3nc(N)nn32)c1` (centres undefined)?
Lmaj promast: 93.2*; WT yeast gro inh: 8.6; RAM inhibit: 1.3; CHOP inhibitor: 11.0

How did COc1ccc(C2=Nc3cccc4cccc(c34)N2)cc1 do in these assays?
Lmaj promast: 9.6; WT yeast gro inh: 65.7*; RAM inhibit: 7.1; CHOP inhibitor: 0.0

What do the screens show for `COc1ccc(/C=C/C(=O)OCC(=O)Nc2ccc(Cl)c(S(=O)(=O)N(C)C)c2)cc1OC`?
Lmaj promast: -5.5; WT yeast gro inh: 4.0; RAM inhibit: 5.5; CHOP inhibitor: -1.2

Results for COC(=O)C1=NN(c2cccc(C)c2)C2C(=O)N(c3ccccc3OC)C(=O)C12 (centres undefined) ?
Lmaj promast: -4.1; WT yeast gro inh: -9.8; RAM inhibit: 2.6; CHOP inhibitor: 0.9

What do the screens show for `Cc1cc(-c2ccccc2)nc2cc(C(=O)NCCCn3ccnc3)nn12`?
Lmaj promast: 1.2; WT yeast gro inh: 1.4; RAM inhibit: 0.5; CHOP inhibitor: 4.4

Results for Cc1ccc(S(=O)(=O)N2CCCCC2)cc1NC(=O)Cn1c(=O)cnc2ccccc21 ?
Lmaj promast: 13.3; WT yeast gro inh: -0.5; RAM inhibit: 1.4; CHOP inhibitor: 6.6

Results for c1ccc(N2CCN(c3ccccc3)C2c2ccncc2)cc1 ?
Lmaj promast: 82.3*; WT yeast gro inh: -11.6; RAM inhibit: 2.3; CHOP inhibitor: -1.6

Results for Cc1ccccc1C(=O)NNC(=S)NC(=O)COc1ccccc1 ?
Lmaj promast: 4.2; WT yeast gro inh: -12.1; RAM inhibit: 3.5; CHOP inhibitor: 65.5

Results for CCOc1ccccc1NC(=O)CCCN1C(=S)NC(C)(C)CC1C (centres undefined) ?
Lmaj promast: 52.1*; WT yeast gro inh: -8.7; RAM inhibit: 0.4; CHOP inhibitor: 23.9
